Bioassay records: PubChem, several laboratories
Rce1 inh – inhibitors of yeast Ras-converting enzyme; AID 2563; calls only; Q03530; 0.27% of 290,000 active; yeast membranes, quenched prenylated peptide cleavage fluorescence;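 active = fall in fluorescence gain of 50% or more versus controls, with final raw signal at or below 3038400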;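 note: plate controls were neutral control wells for no effect and wells lacking membranes for full effect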
Target sequence (Q03530 whole entry, looked up): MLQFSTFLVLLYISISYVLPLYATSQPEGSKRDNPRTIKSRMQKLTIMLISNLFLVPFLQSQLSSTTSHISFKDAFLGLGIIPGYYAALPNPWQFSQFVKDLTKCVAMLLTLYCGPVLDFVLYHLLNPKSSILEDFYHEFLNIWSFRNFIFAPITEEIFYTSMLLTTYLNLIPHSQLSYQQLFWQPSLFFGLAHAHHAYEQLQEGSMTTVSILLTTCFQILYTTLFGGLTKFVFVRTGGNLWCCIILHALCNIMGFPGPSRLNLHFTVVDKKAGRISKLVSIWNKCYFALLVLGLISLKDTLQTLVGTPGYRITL
MEKK3 PB1 HTS – raises or lowers MEK5 binding to the human MEKK3 PB1 domain | Q99759 | bead-based flow cytometry, Alexa488-MEK5 binding to MEKK3; actives lie on both sides; 0 = blocked by unlabeled MEK5, 100 = vehicle | binding response (% of control), % at 10 µM | 1.4% of 290,000 active | AID 1529;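 active = binding response more than 3 SD above or below the average of its plate-row segment, actives on both sides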;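 note: Alexa488 bead fluorescence after subtracting the streptavidin-only scavenger bead signal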
UBC13 inh – blocks human UBC13 polyubiquitin chain formation; 0.47% of 330,000 active; inhibition, % at 20 µM; AID 485273; TR-FRET; in the data active = inhibition above about 45%, passing the limit was not always enough
Target sequence (P61088 whole entry, looked up): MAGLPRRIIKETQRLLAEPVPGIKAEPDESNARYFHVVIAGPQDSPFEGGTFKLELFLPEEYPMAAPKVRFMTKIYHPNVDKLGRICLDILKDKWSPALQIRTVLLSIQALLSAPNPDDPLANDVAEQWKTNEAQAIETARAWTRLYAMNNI
MEKK2 mut-MEK5 – signal of MEK5 binding to mutant human MEKK2 PB1 domain; bead flow cytometry, Alexa488-MEK5 binding to MEKK2 mutant; AID 1530; 0.35% of 290,000 active; percent response, % at 10 µM; in the data active = percent response above about 24%, passing the limit was not always enough
MEKK2wt PB1 HTS – raises or lowers MEK5 binding to wildtype human MEKK2 PB1 domain | Q9Y2U5 | bead flow cytometry, Alexa488-MEK5 binding to MEKK2 WT; actives lie on both sides | binding response (% of control), % at 10 µM | 1.1% of 290,000 active | AID 1531; in the data active = binding response below about 67% or above about 130%
Active calls of the source: *; i = inactive; · = no result shown; + = active, no number; [ ] = another dose, or the depositor's remark. Compounds with a hit are over-represented: about 2.5% of the library has one in this group of screens.

SMILES	Rce1 inh	MEKK3 PB1 HTS	UBC13 inh	MEKK2 mut-MEK5	MEKK2wt PB1 HTS
CN1Cc2sc(NC(=S)NC(=O)c3ccccc3)c(C#N)c2CC1(C)C	·	93	-48	11	-14*
O=C(C[n+]1ccc(/C=N/O)cc1)NC1CCCCC1	i	102	-8	-6	100
Cc1cc2nnc(SCC(=O)Nc3cc(S(=O)(=O)N4CCOCC4)ccc3Cl)n2c2ccccc12	i	112	3	3	103
CC1(C(=O)N(CC(=O)NC2CCCC2)Cc2ccco2)CC(=O)N=C2C=CC=CN21 (configuration not stated)	+	103	15	4	101
Cc1ccc(-c2cc(C(=O)Nc3c(C)n(C)n(-c4ccccc4)c3=O)[nH]n2)c(O)c1C	i	104	-7	2	102
CCOC(=O)c1ccc(-c2ccc(/C=N/NC(=O)CN(c3cccc(C)c3)S(C)(=O)=O)o2)cc1	i	101	-9	9	107
O=C(/C(=C\c1ccccc1)c1nc2ccccc2[nH]1)c1ccc(Cl)cc1	i	93	-16	5	5.0*
Cc1cccc(CN2CCC(C(=O)Nc3cccc(-c4cccc(F)c4)c3)CC2)n1	i	100	11	-1	109
Cn1cc(CN2CCC(C(=O)Nc3cccc(-c4cccc(F)c4)c3)CC2)cn1	i	107	21	21	146*
NS(=O)(=O)c1ccc(CCNC(=S)NC2CCCC2)cc1	i	95	3	-15	-10*
O=C1[C@@H]2[C@@H]3C[C@@H]([C@H]4ON=C(c5ccc(Cl)cc5)[C@@H]34)[C@@H]2C(=O)N1c1ccc2c(c1)OCO2	i	83	-5	0	98
COC(=O)c1sccc1NC(=O)CSc1nnnn1-c1ccccc1C	+	99	0	1	101
CN(c1ccccc1)S(=O)(=O)c1cccc(NC(=O)CN2CCCc3ccccc32)c1	i	99	-3	-1	98
CCN(CC)CCN(C(=O)/C=C/c1cccs1)c1nc2ccc(F)cc2s1	i	96	14	8	121
O=C(CSc1cc(Cl)ccc1Cl)NCCCn1ccnc1	i	105	6	26*	125
CCn1c(C)c(C)c2cc(C(=O)NCCCN3CCCCC3C)ccc21 (configuration not stated)	i	103	17	41*	17*
COc1ccc(C2CC(c3ccc4ccccc4c3)=NN2C(=O)CNC2CCCCC2)cc1 (configuration not stated)	+	68	4	-6	135
CCOc1ccc(N(CC(=O)Nc2ccc(C)c(C)c2)S(=O)(=O)c2c(C)noc2C)cc1	i	112	4	7	134*
O=C(C1=C[C@@H](C2CC2)C[C@@H](OCc2ccc(CO)cc2)O1)N1CCN(Cc2ccccc2)CC1	+	99	-3	2	101
COc1cccc(C2CC(=O)C3=C(C2)Nc2ccccc2N(C(=O)CCC(=O)O)C3c2ccc(F)cc2)c1 (configuration not stated)	+	105	8	1	101
CCN(CC)c1ccc(C=C2C(=O)OC(c3ccccc3)OC2=O)cc1 (configuration not stated)	i	102	-20	-4	92
O=C(Cc1ccccc1)Nc1ccc(SC(F)F)cc1	i	102	16	17	103
Cc1ccc(NC(=O)CCN2C(=O)c3cccc4cccc(c34)C2=O)cc1	i	99	-6	-3	94
COc1ccc(C2=C(c3ccc(OC)c(OC)c3)CN3CCCCC3C2)cc1 (configuration not stated)	·	·	-1	·	·
CN(Cc1cccs1)C(=O)c1ccc(Cl)c(S(=O)(=O)N2CCCCCC2)c1	·	·	2	·	·
SMILES	Rce1 inh	MEKK3 PB1 HTS	UBC13 inh	MEKK2 mut-MEK5	MEKK2wt PB1 HTS
Cn1ncc(Br)c1N1C(=O)CCC1=O	i	85	-3	-9	87
O=C(O/N=C(\c1ccccc1)c1ccncc1)c1ccccc1F	i	104	-2	4	-8.0*
N=c1c2c(ncn1CCCO)Oc1cc(O)ccc1C2c1ccccc1 (configuration not stated)	i	106	-2	4	-4.0*
CC(=O)N(C1=C(N2CCOCC2)C(=O)c2ccccc2C1=O)c1ccc(C(=O)O)cc1	i	99	-25	2	-1.0*
Nc1c(C(=O)NCCN2CCOCC2)c2nc3ccccc3nc2n1-c1cccc(F)c1	+	103	-14	3	105
CCOC(=O)c1cc(-c2ccccc2)n(CCC(=O)N2CCN(c3ccc(OC)cc3)CC2)c1C	i	95	-10	-1	2.0*
O=C1/C(=C/C=C/c2ccco2)SC(=S)N1c1ccc(O)cc1	i	87	45	-22	62*[inhibitor]
O=[N+]([O-])c1ccccc1-c1ccc(/C=N/n2cnnc2)o1	i	104	-26	6	109
c1ccc(C[C@H]2CNCCN2CC2CCCCC2)cc1	i	·	18	·	·
COCCNC(=S)Nc1ccccc1Cc1ccccc1	i	102	-7	0	96
O=C1CSC(=S)N1Cc1cccnc1	i	88	-14	5	-3.0*
CCN1CCN(C(=O)C(=O)c2cn(CC(=O)N3CCCCCC3)c3ccccc23)CC1	i	102	-6	9	56*
CCCSc1ccc(C(=O)Nc2ccc(Cl)cc2)cn1	i	107	11	3	105
Cc1cc(C)cc(Nc2nc(-c3ccc(S(=O)(=O)N4CCCC4)cc3)cs2)c1	+	92	-11	-2	100
CCOC(=O)c1c(CSC(=N)N)n(-c2ccc(Br)cc2)c2cc(Br)c(OC(C)=O)cc12	·	103	·	17	143*
COc1ccc([C@@H]2CC(=O)c3c(O)cc(O[C@@H]4OC(CO[C@@H]5OC(C)[C@H](O)[C@H](O)C5O)[C@@H](O)[C@@H](O)C4O)cc3O2)cc1O (some centres not stated)	i	·	-10	·	·
CCOC(=O)Nc1ccc2c(CNC(C)c3ccccc3OC)cc(=O)oc2c1 (configuration not stated)	i	103	2	1	97
O=C(N/N=C/c1ccccn1)c1cccc(S(=O)(=O)N2CCCC2)c1	i	102	-12	6	102
CC(=O)c1ccc(NC(=O)C2CCN(S(=O)(=O)c3cccnc3)CC2)cc1	i	100	-2	-2	103
Cc1cccc(NC(=O)c2cc(S(=O)(=O)N3CCCCC3)c[nH]2)c1C	+	102	-11	0	99
CCCc1ccc(Oc2cc(NN3CCCCC3)c([N+](=O)[O-])cc2[N+](=O)[O-])cc1	i	98	-22	2	95
COc1ccc2[nH]c3c(=O)n(CCCCC(=O)NCCC(C)C)c(=S)[nH]c3c2c1	i	98	-11	2	97
O=C(Cn1nc(-c2ccccc2Cl)ccc1=O)Nc1ccccc1-c1ccccc1	i	93	-1	-5	89
COC(=O)c1cc(NC(=O)c2cccc(Cl)c2)c(=O)oc1/C=C/Nc1cc(C)cc(C)c1	i	68*[inhibitor]	-118	558*	·
Cc1ccc2nc(Cl)c(C3CC(c4cccs4)=NN3C(=O)CCCC(=O)O)cc2c1 (configuration not stated)	+	98	0	-2	93
COc1c2ccoc2nc2c(OC)cccc12	+	102	-1	5	103
